Laboratory results from PubChem BioAssay AID1159580 (chemical genetic matrix, 2015).
Screen size: about 5,500 compounds; about 2,000 (36%) were called active. Roughly 18% stayed inconclusive and do not appear here. Rule as the data show it: active = normalized growth mostly below about 0.91 (no sharp cut-off); inconclusive = no clear call, values can overlap the other calls; inactive = mostly above about 0.92. Some of the results follow.

Assay: chemical genetic growth profiling, strain panel (AID 1159580);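 also: tested at 20 µM; growth read once vehicle control cultures reached saturation at 30 °C; 1 = growth at the plate median or of vehicle wells; lower values mean less growth of the strain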
Conditions: S. cerevisiae deletion strains, growth OD

Measured: normalized growth

C=C(NC(=O)C(=C)NC(=O)c1csc(C2=NC3c4csc(n4)C4NC(=O)c5csc(n5)C(C(C)(O)C(C)O)NC(=O)C5CSC(=N5)C(=CC)NC(=O)C(C(C)O)NC(=O)c5csc(n5)C3(CC2)NC(=O)C(C)NC(=O)C(=C)NC(=O)C(C)NC(=O)C(C(C)CC)NC2C=Cc3c(C(C)O)cc(nc3C2O)C(=O)OC4C)n1)C(N)=O (stereo not given)
inactive: locus YAL021C, strain ccr4, active compounds read low 1.01 | locus YAL026C, strain drs2, active compounds read low 1.01 | locus YAL030W, strain snc1, active compounds read low 1.01 | locus YBL061C, strain skt5, active compounds read low 1 | locus YBR009C, strain hhf1, active compounds read low 1 | locus YBR023C, strain chs3, active compounds read low 1.01 | locus YBR171W, strain sec66, active compounds read low 1.02 | locus YBR231C, strain swc5, active compounds read low 1.01 | locus YBR279W, strain paf1, active compounds read low 0.986 | locus YCL011C, strain gbp2, active compounds read low 1 | locus YCL016C, strain dcc1, active compounds read low 1.02 | locus YCL061C, strain MRC1, active compounds read low 1.01 | locus YCL069W, strain vba3, active compounds read low 1.01 | locus YCR088W, strain abp1, active compounds read low 1.02 | locus YDL005C, strain med2, active compounds read low 0.993 | locus YDL040C, strain nat1, active compounds read low 0.993 | locus YDR001C, strain nth1, active compounds read low 1.01 | locus YDR069C, strain doa4, active compounds read low 1.01 | locus YDR137W, strain rgp1, active compounds read low 1.04 | locus YDR159W, strain sac3, active compounds read low 1 | locus YDR195W, strain ref2 1.01 | locus YDR297W, strain sur2, active compounds read low 1 | locus YDR334W, strain swr1, active compounds read low 1.02 | locus YDR335W, strain msn5, active compounds read low 0.991 | locus YDR392W, strain spt3, active compounds read low 1.01 | locus YEL003W, strain gim4, active compounds read low 1.01 | locus YEL037C, strain rad23, active compounds read low 1 | locus YEL061C, strain CIN8 (second series), active compounds read low 1.02 | locus YER015W, strain faa2, active compounds read low 0.993 | locus YER016W, strain bim1, active compounds read low 1 | locus YER111C, strain swi4, active compounds read low 1.03 | locus YER155C, strain BEM2 (second series), active compounds read low 1.06 | locus YFR010W, strain ubp6, active compounds read low 1.01 | locus YGL167C, strain pmr1, active compounds read low 1.01 | locus YGL173C, strain kem1, active compounds read low 1.01 | locus YGL227W, strain vid30, active compounds read low 0.989 | locus YGL240W, strain doc1, active compounds read low 1.01 | locus YGL253W, strain hxk2, active compounds read low 1.01 | locus YHR013C, strain ard1, active compounds read low 1.03 | locus YHR027C, strain rpn1, active compounds read low 1.01 | locus YHR030C, strain SLT2, active compounds read low 0.979 | locus YHR079C, strain IRE1, active compounds read low 0.99 | locus YHR142W, strain chs7, active compounds read low 1.03 | locus YJL092W, strain hpr5, active compounds read low 1.01 | locus YJL095W, strain BCK1 (second series), active compounds read low 1.01 | locus YJL095W, strain BCK1, active compounds read low 0.981 | locus YJL115W, strain asf1, active compounds read low 1.01 | locus YJL129C, strain trk1, active compounds read low 1 | locus YJL154C, strain vps35, active compounds read low 1.02 | locus YJL164C, strain tpk1, active compounds read low 1.01 | locus YJL166W, strain qcr8, active compounds read low 1.02 | locus YJL187C, strain SWE1, active compounds read low 1.01 | locus YJR066W, strain TOR1, active compounds read low 0.968 | locus YKL160W, strain elf1, active compounds read low 1.02 | locus YKR026C, strain gcn3, active compounds read low 0.997 | locus YKR091W, strain srl3, active compounds read low 0.984 | locus YLL001W, strain dnm1, active compounds read low 1.02 | locus YLL026W, active compounds read low 0.995 | locus YLL041C, strain sdh2, active compounds read low 1.01 | locus YLR027C, strain aat2, active compounds read low 0.999 | locus YLR113W, strain HOG1, active compounds read low 0.987 | locus YLR221C, strain rsa3, active compounds read low 0.994 | locus YLR258W, strain gsy2, active compounds read low 1.02 | locus YLR262C, strain YPT6 (second series), active compounds read low 1.04 | locus YLR320W, strain mms22, active compounds read low 1.02 | locus YLR342W, strain FKS1, active compounds read low 1.02 | locus YLR357W, strain rsc2, active compounds read low 0.969 | locus YLR370C, strain arc18, active compounds read low 1 | locus YLR384C, strain iki3, active compounds read low 1.01 | locus YML120C, strain ndi1, active compounds read low 1 | locus YMR058W, strain fet3, active compounds read low 1 | locus YMR125W, strain sto1, active compounds read low 1.01 | locus YMR129W, active compounds read low 0.999 | locus YMR205C, strain PFK2, active compounds read low 1.01 | locus YMR231W, strain pep5, active compounds read low 0.983 | locus YNL071W, strain lat1, active compounds read low 1.01 | locus YNL183C, strain NPR1, active compounds read low 0.971 | locus YNL209W, strain ssb2, active compounds read low 1 | locus YNL248C, strain rpa49, active compounds read low 0.994 | locus YNL322C, strain KRE1 (second series), active compounds read low 1.02 | locus YNR049C, strain mso1, active compounds read low 1.01 | locus YOR001W, strain rrp6, active compounds read low 1.02 | locus YOR070C, strain gyp1, active compounds read low 1.01 | locus YOR080W, strain dia2, active compounds read low 1.02 | locus YOR083W, strain WHI5, active compounds read low 1.01 | locus YOR106W, strain vam3, active compounds read low 1.03 | locus YOR231W, strain MKK1, active compounds read low 0.981 | locus YOR265W, strain rbl2, active compounds read low 1.02 | locus YOR270C, strain vph1, active compounds read low 1 | locus YOR290C, strain snf2, active compounds read low 1.01 | locus YPL051W, strain arl3, active compounds read low 1.01 | locus YPL078C, strain atp4, active compounds read low 1.01 | locus YPL106C, strain sse1, active compounds read low 0.982 | locus YPL240C, strain hsp82, active compounds read low 0.997 | locus YPL256C, strain CLN2, active compounds read low 0.979
